Mcl-1 Bim block – human Bim-Mcl-1 interaction inhibition; Bead-based flow cytometry, Bim peptide-Mcl-1 binding; inhibition, % at 10 µM; 190,000 tested, 0.1% active; AID 1009; in the data active means inhibition above about 40%;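 further: 0% = no compound tracer wells and 100% = peptide blocker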
Mcl1 Noxa PPI – disrupts binding of human Mcl-1 to Noxa peptide; inhibition, % at 21.7 µM; 220,000 tested, 1.5% active; TR-FRET Mcl-1/Noxa peptide binding, 2 h;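 active means compounds that cut the protein-peptide binding signal by more than 50% relative to plate controls in a single-dose test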;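 further: His-tagged Mcl-1 with rhodamine Noxa BH3 peptide and terbium anti-His antibody; 0% = Mcl-1 plus Noxa peptide wells and 100% = peptide-only wells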
14-3-3 Bad inh – disrupts binding of bovine 14-3-3 zeta to phospho-Bad peptide | 220,000 tested, 0.71% active | inhibition, % at 21.7 µM | P63103 | TR-FRET 14-3-3zeta/Dy647-pBad peptide displacement, 1 h;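 active means inhibition above about 70%, limit read from the data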;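 further: 0% = full 14-3-3 plus peptide FRET controls and 100% = background without 14-3-3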
Mcl1-Bid inh – Mcl-1/Bid interaction inhibition | Q07820 | TR-FRET Mcl-1/Bid-Dy647 peptide binding, 1536-well | inhibition, % at 21.7 µM | 220,000 tested, 0.97% active;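 active means compounds that cut the binding signal by more than half at the single screening dose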;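 further: His-tagged Mcl-1 with europium anti-His antibody binding Bid BH3 peptide; 0% = Mcl-1 plus peptide wells and 100% = peptide-only wells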
NCF1 inh – blocks human p47phox regulatory protein of NADPH oxidases; p47phox/p22phox peptide binding, fluorescence polarization, 2 h; inhibition, % at 24.7 µM; 220,000 tested, 0.53% active;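 further: 0% = p47phox with labelled peptide and 100% = labelled peptide alone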
Target sequence (P14598 whole entry, looked up): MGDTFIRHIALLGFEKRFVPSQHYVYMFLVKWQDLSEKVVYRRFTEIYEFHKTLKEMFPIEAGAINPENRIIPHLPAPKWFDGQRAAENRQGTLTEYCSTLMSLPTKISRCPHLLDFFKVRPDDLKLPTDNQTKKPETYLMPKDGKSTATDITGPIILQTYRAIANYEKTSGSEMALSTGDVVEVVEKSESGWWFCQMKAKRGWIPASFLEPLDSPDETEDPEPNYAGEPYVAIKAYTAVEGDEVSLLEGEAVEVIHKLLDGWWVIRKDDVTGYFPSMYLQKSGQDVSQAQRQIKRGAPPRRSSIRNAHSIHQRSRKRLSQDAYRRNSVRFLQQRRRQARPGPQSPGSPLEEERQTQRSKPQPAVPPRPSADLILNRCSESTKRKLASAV
eIF4E-4G inh – blocks eIF4E binding to eIF4G. P63073+Q04637. inhibition, % at 21.7 µM. TR-FRET eIF4E-eIF4GI(517-606) binding, 2 h. 220,000 tested, 0.37% active. AID 782;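 further: 0% = full FRET control wells and 100% = background wells lacking eIF4GI fragment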
Starred values were filed as active, the others as inactive; . = not tested or not shown; [ ] = dose if it differs, or a comment. A selection: hits, their analogues and other compounds. The true share with any hit is near 3.3%.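 How the source made its calls, unless noted: active means inhibition above about 30% (limit read from the data); inactive means the rest.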

SMILES | Mcl-1 Bim block | Mcl1 Noxa PPI | 14-3-3 Bad inh | Mcl1-Bid inh | NCF1 inh | eIF4E-4G inh
O=C(Cc1cccs1)Nc1nnc(SCC(=O)NC2CCCCC2)s1 | 0 | 9 | 1 | -13 | -46 | 0
COc1ccc(/C=N/NC(=O)c2ccc(COc3cccc4cccnc34)cc2)cc1O | . | 51* | -5 | -44 | -8 | -5
O=C1N/C(=C/c2cccn2-c2ccc(F)cc2)C(=O)N1Cc1ccccc1 | 5 | 7 | -14 | -46 | -26 | -2
O=C(O)/C(=C\c1ccccc1Cl)c1ccc(S(=O)(=O)N2CCCCC2)s1 | 0 | 62* | 6 | 36 | 0 | 10
CCNc1nc(NCC)nc(C(=O)Nc2ccccc2)n1 | -2 | 65* | -12 | -48 | -61 | 8
C/C=C(\C)CN1CCN(c2ccccc2F)CC1 | -5 | 25 | 13 | 53* | -3 | -6
NC(=O)c1c(NC(=O)CN2C(=O)NC(Cc3ccccc3)C2=O)sc2c1CCC2 (centres undefined) | . | 34 | 3 | -12 | -17 | 14
CCOC(=O)c1sc(N/N=C/c2ccccc2)nc1C | -11 | 23 | 1 | -3 | -15 | 0
COc1ccccc1Nc1nnc(SCC(=O)Nc2cc(C)on2)s1 | 10 | 38 | 0 | 6 | -17 | -9
COC(=O)c1ccc2nc(Nc3nc4ccc(F)cc4s3)sc2c1 | -6 | 95* | 77* | 81* | -89 | 6
COc1ccc(N2CCN(C(c3ccccc3OC)c3nnnn3C3CCCC3)CC2)cc1 (centres undefined) | -1 | 26 | 23 | 34 | -13 | -1
O=C(COc1ccccc1[N+](=O)[O-])N/N=C/c1ccc(O)c([N+](=O)[O-])c1 | 0 | 2 | -2 | -9 | 3 | 2
COc1cccc(C2NC(=O)NC(C)=C2C(=O)Nc2ccc(C)cc2)c1OC (centres undefined) | 0 | -15 | 8 | -12 | -12 | 0
Cc1nc(N)sc1-c1csc(Nc2ncccn2)n1 | -1 | 87* | 89* | 91* | 28 | -47
Cn1cccc1-c1cc(C(=O)N2CCc3c([nH]c4ccccc34)C2c2ccccn2)[nH]n1 (centres undefined) | 0 | 16 | -7 | -19 | -19 | 73*
CN(C)c1ccc(NC(=O)c2sc(SCC(=O)Nc3nccs3)nc2N)cc1 | -5 | 66* | 5 | -29 | -7 | 8
COC(=O)c1ccc(CSc2nc(-c3ccccc3)cs2)o1 | -2 | 80* | -11 | -4 | -11 | 3
Cc1cc(NC(=O)Cc2c(F)cccc2Cl)no1 | 0 | -12 | -2 | -11 | -5 | 2
O=c1c2ccccc2sn1-c1ccccc1 | -11 | 25 | -39 | -58 | 60* | 54*
Cc1cccc2cc(-c3nc4c(C)cccn4c3NCc3ccco3)c(=O)[nH]c12 | -2 | -5 | -10 | -47 | -3 | -4
O=C(O)c1ccc(-n2cccc2/C=C2/NC(=O)N(c3ccccc3)C2=O)cc1 | . | 72* | 65 | -34 | -30 | 26
COc1cccc(OC)c1OCCCCCc1c(C)n[nH]c1C | 0 | 22 | 81* | 29 | 3 | 4
O=c1c2cnn(-c3ccccc3)c2nc(-c2ccco2)n1-c1ccccc1 | 2 | 23 | 59 | 58* | -5 | -7
CCOC(=O)C(=CNc1cc(OC)ccc1-n1cccc1)C(=O)OCC | . | 2 | -4 | -13 | 5 | 0
CC(NC(=O)Cn1cnc2c1c(=O)n(C)c(=O)n2C)c1ccccc1 (centres undefined) | 1 | 20 | -11 | 94* | 0 | 10
Cc1cc(NC(=O)CSc2nc(-c3ccccc3Cl)nc3c2c(=O)n(C)c(=O)n3C)no1 | 2 | -10 | -2 | -4 | . | -1

Bioassay records (PubChem)
